Shiga toxin inh – Shiga toxin inhibition. 290,000 tested, 9.2% active. Vero cells, Shiga toxin protein synthesis inhibition reporter. inhibition, % at 38.7 µM. AID 2315; in the data active = inhibition mostly above about 28%, no sharp cut-off; inactive = mostly below about 43%
LmPK inh – LmPK (Leishmania mexicana) enzyme inhibition | purified LmPK, Kinase-Glo ATP luminescence, 1 h | Potency, µM (titrated, usually from 57.5 µM), usual class: inhibitors | 290,000 tested, 0.37% active | AID 1721
Target sequence (Q27686 whole entry, looked up): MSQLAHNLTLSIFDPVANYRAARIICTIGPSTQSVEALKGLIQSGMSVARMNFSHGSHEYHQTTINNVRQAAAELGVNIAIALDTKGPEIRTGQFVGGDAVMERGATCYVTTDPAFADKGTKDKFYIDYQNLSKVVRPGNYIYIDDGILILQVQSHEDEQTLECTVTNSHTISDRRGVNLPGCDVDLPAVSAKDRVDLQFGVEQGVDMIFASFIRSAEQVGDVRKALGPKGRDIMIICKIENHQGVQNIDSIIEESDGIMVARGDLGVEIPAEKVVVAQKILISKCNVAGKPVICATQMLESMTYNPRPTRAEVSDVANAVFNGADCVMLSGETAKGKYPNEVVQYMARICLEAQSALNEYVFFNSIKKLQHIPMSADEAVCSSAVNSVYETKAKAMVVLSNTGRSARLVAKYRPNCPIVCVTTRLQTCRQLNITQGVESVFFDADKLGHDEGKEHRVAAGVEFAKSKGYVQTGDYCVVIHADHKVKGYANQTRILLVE
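Purified LmPK (0.1 nM) with 0.5 mM PEP and 0.1 mM ADP in imidazole buffer pH 7.2 with MgCl2/KCl, 1 h at room temperature. ATP formed was read by luciferase luminescence and normalized to no-enzyme and uninhibited controls.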
RE007 growth inh – less growth of the S. pombe RE007 Vpr strain | Potency, µM (highest dose often 92.2 µM), most hits filed as inhibitors | 360,000 tested, 0.21% active | S. pombe RE007 Vpr strain, BacTiter-Glo ATP luminescence, 24 h | AID 651644; active = well fitted falling curve with a large enough effect; inconclusive = small, poorly fitted or top-dose-only effect; inactive = no such curve, though single readings can be large or run the other way; note: nearly all actives have a fitted effect of over 50% in size
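Fission yeast strain RE007, carrying one chromosomally integrated HIV-1 vpr copy, was seeded at OD 0.01 in PMG+AL medium with 23 nL pinned compound. After 24 h at 30 °C and 99% humidity, viability was read by BacTiter-Glo luminescence.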
FBPA Giardia inh – inhibitors of Giardia lamblia fructose-1,6-bisphosphate aldolase. purified Giardia FBPA. 290,000 tested, 0.71% active. Potency, µM (series often up to 59.6 µM), usual class: inhibitors. AID 2451; note: nearly all actives have a fitted effect of over 55% in size
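40 nM FBPA preincubated 10 min at RT with compound (up to 57.5 uM final), then substrate plus GAPDH/TPI/NAD/arsenate coupling and diaphorase/resazurin added. Fluorescence read after 20 min at RT, 525/598 nm.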
Cycloheximide cs – counter-screen for Shiga toxin inhibitors: cycloheximide protein synthesis inhibition. 300,000 tested, 12% active. AID 2314. max response, %. cell reporter, cycloheximide protein synthesis inhibition counterscreen; in the data active = max response mostly above about 13%, no sharp cut-off; inactive = mostly below about 14%; note: read at 38.3 µM for the half of the compounds with a filed dose
TbPYK inhibitor – T. brucei pyruvate kinase inhibition; AID 624173; Q57TT1; 410,000 tested, 0.12% active; Potency, µM (highest dose often 76.8 µM), most hits filed as inhibitors; TbPYK enzyme, Kinase-Glo Plus ATP luminescence, 45 min; note: nearly all actives have a fitted effect of over 50% in size
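TbPYK + substrate in 50 mM TEA pH 7.2, 100 mM KCl, 10 mM MgCl2, 0.05% BSA, 0.01% Tween-20; cpd pinned; ADP 130 uM final; 45 min RT; Kinase-Glo Plus 10 min; luminescence endpoint.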
A number is an active result; 0 = inactive; ? = inconclusive; - = no result given. The full list was thinned out, with hits kept by preference. Unless noted, calls come from the whole dose curve; as a rule, active = well fitted curve in the direction sought with a large enough effect; inconclusive = small, poorly fitted or top-dose-only effect, or another doubt; inactive = no such curve, though single readings can be large; an effect the other way counts as inactive or inconclusive.

SMILES	Shiga toxin inh	LmPK inh	RE007 growth inh	FBPA Giardia inh	Cycloheximide cs	TbPYK inhibitor
CCc1nn2c(=O)c(S(=O)(=O)Nc3ccc(C)c(C)c3)c(C)nc2s1	-	-	-	-	-	0
O=C1c2ccccc2CCCC12N=NCC2c1cccc2ccccc12 (stereo not given)	0	0	0	0	0	0
O=C(CCCOc1ccccc1)Nc1ccc(Cl)cn1	64	0	0	0	30	0
Cc1ccc(-c2cnc3n2CCCCC3)cc1	0	0	0	0	0	0
O=C(Nc1ccc(OC(F)F)cc1)c1ccccn1	0	0	0	0	0	0
Cc1cnc(NC(=O)CCCNC(=O)c2ccc(Cl)cc2)s1	-	-	0	-	-	0
Cc1cccc(Cn2nc(C)c(NC(=O)c3ccc(F)cc3)c2C)c1	0	0	0	0	0	0
CCCS(=O)(=O)c1nc(S(=O)(=O)c2ccc(C)cc2)c(NCc2ccccc2Cl)s1	-	-	-	-	-	0
CN(C)Cc1c(O)ccc2cc(-c3nc4ccccc4n3C)c(=O)oc12	0	0	0	?	20	0
COc1ccc(CCN2CC(C(=O)NCCc3ccccc3)CC2=O)cc1OC (stereo not given)	172	0	0	0	36	0
O=C(Nc1ccc(NC(=O)C2CCCCC2)cn1)c1ccco1	0	0	0	0	39	0
CSc1nsc(SCC(=O)Nc2nc3ccccc3s2)n1	67	0	0	0	30	0
O=C(c1ccc2c3n(nc2c1)-c1ccc(Cl)cc1CO3)N1CCOCC1	56	16µM	0	0	21	0
Cc1ccc(NC(=O)COC(=O)/C(=C/c2cccs2)c2cccs2)cc1S(=O)(=O)N(C)C	89	0	0	0	31	0
CCOc1cc(C(=O)Nc2ccon2)cc(OCC)c1OCC	0	0	0	0	0	0
CCOc1ccc(/C=C/c2nc(C#N)c(NC3CCCCC3)o2)cc1	-	-	-	-	-	0
CCCOc1ccc(-c2c(C(=O)N/N=C(\C)c3cccs3)nnn2-c2nonc2N)cc1	0	0	0	-	0	0
CCOC(=O)c1c(C)c(C(=O)Nc2ccc(N(C)C)cc2)c(C)n1CC	0	0	0	0	21.9	0
COc1ccc(Cc2noc(-c3ccccc3)n2)cc1OC	0	0	0	0	0	0
O=C(NNc1ccccn1)c1ccccc1CC[N+](=O)[O-]	0	0	0	0	14	0
COc1ccccc1NC(=O)Nc1ccnn1C1CCN(C(=O)c2ccccn2)CC1	0	0	0	-	0	0
O=C(C1=NNCC1c1ccccc1)C1OC1c1ccccc1 (stereo not given)	34	0	0	0	12	0
O=C(c1ccccc1)N1CCN(CCc2ccncc2)CC1	-	-	-	-	-	0
Clc1cncc(Cl)c1N/N=C/c1ccncc1	0	0	0	0	0	0
O=C(Nc1ncc(Cl)cc1Cl)c1c(F)cccc1Cl	65.8	0	0	0	0	0
SMILES	Shiga toxin inh	LmPK inh	RE007 growth inh	FBPA Giardia inh	Cycloheximide cs	TbPYK inhibitor
CCN(CC)CCNc1ncnc2c1[nH]c1ccc(OC)cc12	0	0	-	0	0	-
O=C(c1cc(COc2cccc3cnccc23)on1)N1CCC(c2ccccc2Cl)C1 (stereo not given)	0	0	0	-	0	0
Cn1c(N)c(C(=O)CSc2ccccn2)c(=O)n(C)c1=O	47	0	0	0	0	0
Cc1cccc(CNc2cc(-c3cccnc3)ncn2)c1	-	-	-	0	-	-
CC(=O)Nc1ccc(NC(=O)CCC(=O)c2ccc(C)cc2)cc1	-	-	-	-	-	0
Cn1c(-c2c(N)n(C3CCCC3)c3nc4ccccc4nc23)nc2ccccc21	0	0	7.08µM	0	0	0
O=C(CSc1nc2nccnc2c(=O)n1CCc1c[nH]c2ccccc12)Nc1ccccc1	-	-	-	-	-	0
O=C(COC(=O)CCSc1ccccc1)NCc1ccccc1Cl	0	0	0	0	19	0
S=C(NCCCc1ccccc1)NCc1ccccc1	25	0	0	-	26	0
O=C(COc1ccccc1Cl)NC(=S)N1CCc2ccccc21	0	0	0	-	49.5	0
C(=N\N=C\c1ccccn1)/c1ccccn1	0	0	0	0	12.6	0
